Measured values published in the antibiotic and cytotoxicity screens of Wong et al. (2023).
The whole screen tested about 39,000 compounds, of which about 1,500 (3.8%) were called active. Many of the other results were omitted from the sample, so actives are more common in it than they were.

tested on: HSkMC (human skeletal muscle cells); experiment: cytotoxicity call (relative viability < 0.9); settings: 10 µM

| SMILES | cytotoxicity call |
| --- | --- |
| C[C@@H]1CN([C@@H](C)CO)C(=O)Cc2cc(NC(=O)C3CCCCC3)ccc2O[C@H]1CN(C)Cc1ccc(Cl)c(Cl)c1 | inactive |
| C[C@H](CO)N1C[C@H](C)[C@@H](CN(C)C(=O)c2ccc3c(c2)OCO3)Oc2ncc(C#CCN(C)C)cc2C1=O | inactive |
| Cc1noc(C)c1S(=O)(=O)N(C)C[C@@H]1Oc2ccc(NC(=O)C3CC3)cc2CC(=O)N([C@@H](C)CO)C[C@H]1C | inactive |
| CCCCCCc1nc(-c2ccc(-c3ccc(Cl)c(Cl)c3)o2)cc2c1[Si](C(C)C)(C(C)C)OC2 | active |
| C[C@@H]1CN([C@H](C)CO)C(=O)Cc2cc(NS(C)(=O)=O)ccc2O[C@@H]1CN(C)C(=O)Nc1ccc(F)cc1 | inactive |
| C[C@@H]1CN([C@H](C)CO)C(=O)c2cccc(NS(=O)(=O)c3cn(C)cn3)c2O[C@H]1CN(C)C(=O)Nc1ccc(F)cc1 | inactive |
| C[C@@H]1CN([C@H](C)CO)C(=O)c2cccc(NC(=O)Nc3ccc(C(F)(F)F)cc3)c2O[C@H]1CN(C)Cc1ccc(Cl)c(Cl)c1 | active |
| C[C@@H]1CN([C@H](C)CO)C(=O)Cc2cc(NC(=O)Cc3ccccc3)ccc2O[C@H]1CN(C)Cc1ccc(Cl)c(Cl)c1 | inactive |
| C[C@@H]1CN([C@@H](C)CO)C(=O)c2cc(NC(=O)Nc3ccc(C(F)(F)F)cc3)ccc2O[C@H]1CN(C)Cc1ccncc1 | inactive |
| CCOC(=O)c1cc2c(c(-c3cccc(-c4cccc(OC)c4)c3)n1)[C@@H](CCO)N(S(=O)C(C)(C)C)C2 (some centres not stated) | inactive |
| CCOc1cc2ncc(C#N)c(Nc3ccc(OCc4ccccn4)c(Cl)c3)c2cc1NC(=O)/C=C/[C@H]1CCCN1C | inactive |
| C[C@@H]1CCCCO[C@H](CN(C)C(=O)c2ccccc2)[C@H](C)CN([C@@H](C)CO)C(=O)c2cc(NC(=O)CCCCCC(=O)Nc3ccccc3N)ccc2O1 | inactive |
| NC(CC(=O)N1CCn2c(nnc2C(F)(F)F)C1)Cc1cc(F)c(F)cc1F.O.O=P(O)(O)O (configuration not stated) | inactive |
| COc1ccc(NC(=O)Nc2ccc3c(c2)CC(=O)N([C@H](C)CO)C[C@H](C)[C@@H](CN(C)Cc2ccc(Cl)c(Cl)c2)O3)cc1 | inactive |
| CC(C)C(N)C(=O)O (configuration not stated) | inactive |
| C[C@H]1CN([C@@H](C)CO)C(=O)Cc2cc(NC(=O)CCCCCC(=O)Nc3ccccc3N)ccc2O[C@@H]1CN(C)Cc1ccc(Oc2ccccc2)cc1 | inactive |
| CC1C=CC=CC=CC=CC=CC=CC=CC(OC2OC(C)C(O)C(N)C2O)CC(O)C(C(=O)O)C(O)CC(=O)CC(O)CC(O)CC(O)CC(=O)CCCC(=O)CC(=O)OC1C(C)CC(C)C(O)CC(=O)c1ccc(N)cc1 (configuration not stated) | active |
| C[C@@H]1CCCCO[C@@H](CN(C)Cc2ccccc2)[C@@H](C)CN([C@@H](C)CO)C(=O)c2cc(NC(=O)Nc3ccc(C(F)(F)F)cc3)ccc2O1 | active |
| C[C@@H]1CCCCO[C@H](CN(C)Cc2ccc(C(=O)O)cc2)[C@@H](C)CN([C@H](C)CO)C(=O)c2cc(NS(=O)(=O)c3ccc(Cl)cc3)ccc2O1 | inactive |
| COc1ccc(S(=O)(=O)Nc2ccc3c(c2)C(=O)N([C@H](C)CO)C[C@H](C)[C@@H](CN(C)Cc2ccc(Cl)c(Cl)c2)OCCCC[C@H](C)O3)cc1 | active |
| C[C@H]1CN([C@@H](C)CO)C(=O)Cc2cc(NC(=O)Nc3cc(Cl)cc(Cl)c3)ccc2O[C@H]1CN(C)S(=O)(=O)c1ccc(Cl)cc1 | active |

| SMILES | cytotoxicity call |
| --- | --- |
| COc1ccccc1-c1cccc(-c2nc(C(=O)Nc3nccs3)cc3c2[C@H](CCO)N(C(=O)CC2CC2)C3)c1 | inactive |
| C[C@H]1CN([C@@H](C)CO)S(=O)(=O)c2ccc(-c3ccncc3)cc2O[C@@H]1CN(C)C(=O)c1cccc(F)c1 | inactive |
| CO[C@H]1O[C@H](CO)[C@@H](OC(=O)Nc2ccccc2-c2ccccc2)[C@H](OC(=O)Nc2ccccc2-c2ccccc2)[C@@H]1OC(=O)Nc1ccccc1-c1ccccc1 | inactive |
| C[C@H](CO)N1C[C@H](C)[C@H](CN(C)S(=O)(=O)c2cccc(F)c2)Oc2ncc(C#CC3(O)CCCC3)cc2C1=O | inactive |
| CNc1cccc(CN)c1 | inactive |
| Cc1ccc(S(=O)(=O)Nc2ccc3c(c2)CC(=O)N([C@@H](C)CO)C[C@@H](C)[C@@H](CN(C)Cc2ccc(Cl)c(Cl)c2)O3)cc1 | active |
| COc1ccc(S(=O)(=O)N(C)C[C@@H]2OCCCC[C@H](C)Oc3ccc(NS(=O)(=O)c4ccc(Cl)cc4)cc3C(=O)N([C@H](C)CO)C[C@@H]2C)cc1 | inactive |
| C[C@@H]1CN([C@H](C)CO)C(=O)c2cccc(NC(=O)Nc3ccc(F)cc3)c2O[C@H]1CN(C)CC1CCCCC1 | inactive |
| Cc1ccc(S(=O)(=O)Nc2ccc3c(c2)C(=O)N([C@@H](C)CO)C[C@H](C)[C@H](CN(C)Cc2ccc(C(=O)O)cc2)OCCCC[C@H](C)O3)cc1 | inactive |
| C[C@H](CO)N1C[C@H](C)[C@@H](CN(C)C(=O)Nc2cccc3ccccc23)Oc2ccc(NS(=O)(=O)c3ccc(F)cc3)cc2CC1=O | inactive |
| C[C@H](CO)N1C[C@H](C)[C@@H](CN(C)C(=O)Cc2ccncc2)Oc2ncc(C#CC3(O)CCCC3)cc2C1=O | inactive |
| C[C@@H]1CN([C@H](C)CO)C(=O)c2cccc(NC(=O)Nc3ccc(C(F)(F)F)cc3)c2O[C@H]1CN(C)Cc1ccccc1 | inactive |
| Cc1ccc(S(=O)(=O)Nc2ccc3c(c2)C(=O)N([C@@H](C)CO)C[C@H](C)[C@@H](CN(C)Cc2ccc(Cl)c(Cl)c2)O3)cc1 | active |
| CC(C)NC(=O)Nc1ccc2c(c1)CC(=O)N([C@@H](C)CO)C[C@@H](C)[C@@H](CN(C)S(=O)(=O)c1ccc(Cl)cc1)O2 | inactive |
| COc1ccc(CN(C)C[C@@H]2Oc3ccc(NS(=O)(=O)c4cn(C)cn4)cc3CC(=O)N([C@H](C)CO)C[C@H]2C)cc1 | inactive |
| C[C@@H]1CCCCO[C@@H](CN(C)Cc2ccc3c(c2)OCO3)[C@H](C)CN([C@H](C)CO)C(=O)c2cc(NC(=O)Nc3ccc(C(F)(F)F)cc3)ccc2O1 | active |
| C[C@@H]1CN([C@@H](C)CO)C(=O)c2cc(NC(=O)c3ccccc3)ccc2O[C@@H](C)CCCCO[C@H]1CN(C)C(=O)c1ccccc1 | inactive |
| C[C@@H]1CN([C@@H](C)CO)C(=O)Cc2cc(NC(=O)Nc3ccccc3)ccc2O[C@@H]1CN(C)Cc1ccc(Cl)c(Cl)c1 | active |
| COCC#Cc1ccc2c(c1)O[C@H](CN(C)S(=O)(=O)c1cccc(F)c1)[C@H](C)CN([C@H](C)CO)S2(=O)=O | inactive |
| CCSc1nnc2c(=O)[nH]c(=O)[nH]c2n1 | inactive |
| C[C@@H]1CCCCO[C@@H](CN(C)C(=O)CCC(F)(F)F)[C@@H](C)CN([C@@H](C)CO)C(=O)c2cc(NC(=O)c3ccccc3)ccc2O1 | inactive |

| SMILES | cytotoxicity call |
| --- | --- |
| CN1CCC(OC(c2ccccc2)c2ccccc2)CC1.Cl | inactive |
| C[C@H](CO)N1C[C@H](C)[C@H](CN(C)Cc2cccc(C(F)(F)F)c2)Oc2ncc(-c3cccc(F)c3)cc2C1=O | inactive |
| COc1ccc(CNC(=O)[C@H](c2ccc(C)cc2)N(Cc2cccs2)C(=O)c2ccc3c(c2)OCCO3)cc1 | active |
| C[C@H]1CN([C@@H](C)CO)C(=O)c2cccc(NC(=O)Nc3ccc(C(F)(F)F)cc3)c2O[C@H]1CN(C)C(=O)Nc1ccc(F)cc1 | inactive |
| COC(=O)C1(C)CCCC2(C)c3ccc(O)c(C(C)C)c3CCC12 (configuration not stated) | active |
| Cc1noc(C)c1NC(=O)N(C)C[C@H]1Oc2ccc(NC(=O)Nc3ccc(C(F)(F)F)cc3)cc2C(=O)N([C@H](C)CO)C[C@@H]1C | inactive |
| C[C@@H]1CN([C@@H](C)CO)C(=O)c2cc(NC(=O)Nc3ccccc3)ccc2O[C@@H](C)CCCCO[C@H]1CN(C)S(=O)(=O)c1cccs1 | inactive |
| Cc1c2oc3c(C)ccc(C(=O)N[C@@H]4C(=O)N[C@H](C(C)C)C(=O)N5CCC[C@H]5C(=O)N(C)CC(=O)N(C)[C@@H](C(C)C)C(=O)O[C@@H]4C)c3nc-2c(C(=O)N[C@@H]2C(=O)N[C@H](C(C)C)C(=O)N3CCC[C@H]3C(=O)N(C)CC(=O)N(C)[C@@H](C(C)C)C(=O)O[C@@H]2C)c(N)c1=O | active |
| C[C@@H]1CN([C@@H](C)CO)C(=O)c2cc(NC(=O)Nc3ccc4c(c3)OCO4)ccc2O[C@@H](C)CCCCO[C@@H]1CN(C)S(=O)(=O)c1cccs1 | inactive |
| O=C(CCC(=O)N1CCOCC1)Nc1c(F)c(F)nc(N2CCOCC2)c1F | inactive |
| C[C@@H]1CN([C@H](C)CO)C(=O)c2cc(NS(=O)(=O)c3ccc(Cl)cc3)ccc2O[C@@H](C)CCCCO[C@@H]1CN(C)C(=O)Cc1ccccc1 | inactive |
| C[C@H]1CN([C@@H](C)CO)C(=O)CCCn2nncc2CO[C@H]1CN(C)S(=O)(=O)c1ccc(Cl)cc1 | inactive |
| COC1=C(OC)C(=O)C(CCCCCCCCCC[P+](c2ccccc2)(c2ccccc2)c2ccccc2)=C(C)C1=O | active |
| CN1C(=O)NC2(CCNCC2)C1=O | inactive |
| O=C(C[C@H]1CC[C@@H]2[C@H](COC[C@H](O)CN2C(=O)Nc2ccc(Cl)c(Cl)c2)O1)NCc1ccc(Cl)c(Cl)c1 | inactive |
| CN(C)CCOc1c(Br)cc(/C=C/C(=O)NCCCOc2c(Br)cc(CCN(C)C)cc2Br)cc1Br | inactive |
| CC1=C(C(=O)OCCN(Cc2ccccc2)c2ccccc2)[C@H](c2cccc([N+](=O)[O-])c2)C(P2(=O)OCC(C)(C)CO2)=C(C)N1 | inactive |
| COc1ccc(S(=O)(=O)Nc2ccc3c(c2)C(=O)N([C@H](C)CO)C[C@H](C)[C@@H](CN(C)C(=O)NC2CCCCC2)OCCCC[C@H](C)O3)cc1 | inactive |
| C[C@@H]1CN([C@@H](C)CO)C(=O)Cc2cc(NC(=O)Nc3ccc(C(F)(F)F)cc3)ccc2O[C@@H]1CN(C)S(=O)(=O)c1ccc(Cl)cc1 | active |
| CC(C)[Si](C#CCCCC#N)(O[C@H](c1ccccc1)c1cn(Cc2cccc(Cl)c2)nn1)C(C)C | inactive |
| Cc1ccc(S[C@]2(C(=O)NCc3ccccc3)CC(=O)N(Cc3cc(C(F)(F)F)cc(C(F)(F)F)c3)[C@@H]2c2ccc(CO)cc2)cc1 | inactive |
